This is an account of results in PubChem BioAssay (NCI).

Holding throughout (test): NCI-60 one-dose screen, 48 h (100 = growth as untreated, 0 = no growth, -100 = all killed)
Holding throughout (conditions): 10 µM unless noted

Assay [1] relates to NCI-H23 lung.
The subject of assay [2] is NCI-H226 lung.
The test system of assay [3] is NCI-H322M lung.
The subject of assay [4] is HOP-62 NSCLC.
Assay [5] concerns NCI-H460 lung.
Assay [6] has as its system HOP-92 NSCLC.
Assay [7] has as its system NCI-H522 lung.
Assay [8] concerns A549/ATCC NSCLC.
For assay [9], the system named is 786-0 renal.
The test system of assay [10] is COLO 205 colon.
In assay [11] the test system is DU-145 prostate.
Assay [12] has as its system K-562 leukemia.
Assay [13] has as its system MALME-3M melanoma.
The test system of assay [14] is MDA-MB-231 breast.
Assay [15] deals with RXF 393 renal.
Assay [16] deals with SF-268 CNS.
Assay [17] deals with SF-295 CNS.
The test system of assay [18] is SF-539 CNS.
Assay [19] deals with UACC-257 melanoma.
Assay [20] has as its system M14 melanoma.

This is part of a sample that, as a whole, favours compounds with a hit. Of some 83,000 tested, about 20% had one in any assay.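 How to read the values: 0–100, growth inhibition (40 = 60% inhibited); 0, no net growth; -100 to 0, cell death (-40 = 40% of starting cells died; -100 = all dead).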 Values without a mark were called inactive. Calls of active or inactive are those of the source. Rule for the calls: active = growth percent below 10; inactive = the rest.

Turning to `O=S(=O)(CC(O)(c1ccccc1)c1ccccc1)CC(O)(c1ccccc1)c1ccccc1`, the growth is 88.3% in assay [1]; 84.1% in assay [2]; 59.3% in assay [3]; 68.8% in assay [4]; 77.6% in assay [5]; 86.7% in assay [6]. Besides, the growth in assay [7] is 108%; in [8], 94.1%; in assay [9] it was 90.2%; in assay [10], 90.2%; in assay [11] it was 74.6%; in assay [12], 75.8%. Besides, the growth in assay [13] is 61.8%; in assay [14] it was 71.2%; in assay [15], 93.4%; in assay [16], 85.3%; in assay [17], 74.8%; in assay [18] it was 2.42% (active). Moreover, the growth in [19] is 102%; in [20], 95.2%.
As to `O=C(Nc1ccncc1)C(=O)c1cn(S(=O)(=O)c2ccc(Oc3ccccc3)cc2)c2ccccc12`, the growth in [1] was 77.5%; in assay [2] it was 103%; in [3], 94.4%; in assay [4] it was 88%; in assay [5], 72.1%; in [6] it was 71.6%. Also, the growth was 87.4% in [7]; 71.8% in assay [8]; 89.2% in assay [9]; 107% in assay [10]; 96.8% in assay [11]; 81.5% in assay [12]. The growth is 84.9% in [13]; 68.9% in [14]; 110% in assay [15]; 109% in assay [16]; 60% in assay [17]; 96.5% in [18]. For the same compound, the growth in assay [19] is 103%; in [20], 102%.
On to `COc1cccc(-c2nc3sccn3c2-c2ccnc(NCCCNS(=O)(=O)c3ccc(C(F)(F)F)cc3)c2)c1`, for which the growth in assay [1] is 70.4%; in assay [2], 59.4%; in [3], 79.4%; in assay [4], 91.3%; in assay [5] it was 52.4%; in assay [6] it was 68.9%. Moreover, the growth was 68.4% in assay [7]; 44.1% in assay [8]; 58.6% in [9]; 70.2% in [10]; 65.4% in assay [11]; 28.1% in [12]. Besides, the growth is 86.4% in assay [13]; 62.1% in [14]; 65.6% in [15]; 45.9% in assay [16]; 44.3% in assay [17]; 55.1% in assay [18]. Moreover, the values for the growth in [19] and in assay [20] were 61.7% and 47.7%, respectively.
With `O=C(NCCNc1nccc(-n2ccc3cccnc32)n1)c1ccc(C(F)(F)F)cc1`, the growth in [1] is 105%; in [2] it was 97.7%; in [3], 107%; in assay [4] it was 99.2%; in assay [5] it was 102%; in assay [6] it was 112%. In addition, the growth in [7] was 100%; in [8], 102%; in assay [9] it was 103%; in assay [10] it was 112%; in assay [11] it was 111%; in [12] it was 99.8%. Besides, the growth in assay [13] was 108%; in assay [14], 97.7%; in [15], 110%; in [16] it was 97.8%; in assay [17], 101%; in assay [18], 107%. The growth in assay [19] was 108%; in assay [20], 102%.
With `Cc1csc(NC(c2ccccc2)c2c(C)nc3ccccn23)n1` (stereo not given), the growth in [1] is 95.6%; in [2], 94.8%; in assay [3], 104%; in assay [4], 95.4%; in [5], 102%; in assay [6], 68.4%. Moreover, the growth in [7] was 95.3%; in assay [8], 99.1%; in [9] it was 100%; in assay [10], 106%; in assay [11], 110%; in assay [12] it was 88.1%. For the same compound, the growth in assay [13] was 97.2%; in [14], 96.8%; in assay [15], 122%; in [16], 103%; in assay [17], 87.1%; in assay [18], 101%. Besides, the growth in assay [19] is 94.8%; in assay [20] it was 95.3%.
With `O=C1/C(=C/c2ccccc2)Oc2ccc(O)c(I)c21`, the growth is 96.5% in assay [1]; 74.9% in [2]; 94.5% in assay [3]; 100% in assay [4]; 103% in [5]; 86% in assay [6]. Also, the growth in [7] is 84%; in assay [8] it was 103%; in [9], 98.9%; in assay [10] it was 120%; in [11] it was 111%; in assay [12] it was 99.5%. In addition, the growth was 101% in assay [13]; 81% in assay [14]; 108% in [15]; 82.6% in [16]; 104% in assay [17]; 87.7% in [18]. In addition, the growth in assay [19] is 96.6%; in [20] it was 98.5%.
As to `COc1ccc(-c2ccc(-c3ccc(C(=N)N)s3)s2)cc1Cl`, the growth was 45.4% in assay [1]; 79.3% in [2]; 96.8% in assay [3]; 70.9% in assay [4]; -36.5% (active) in assay [5]; 16.5% in assay [6]. Besides, the growth in [7] is 0.287% (active); in assay [8] it was -69.8% (active); in [9] it was 72.3%; in assay [10] it was -48.4% (active); in assay [11] it was 0.775% (active); in assay [12], -37.4% (active). Moreover, the growth in [13] is 64.3%; in assay [14], -42.3% (active); in assay [15], -87.5% (active); in assay [16] it was 76.8%; in assay [17], 10.8%; in [18], 65.7%. Moreover, the growth in assay [19] was 106%; in [20], 97.2%.
Take `O=C(Nc1ccncc1)C(=O)c1cn(S(=O)(=O)c2ccc(Br)cc2)c2ccccc12`: the growth in assay [1] is 46.9%; in [2], 77.8%; in assay [3] it was 97.1%; in assay [4] it was 44.7%; in assay [5], 68.4%; in [6], 48.6%. Moreover, the growth in assay [7] was 18.3%; in assay [8], 75.6%; in [9], 54.9%; in [10], 103%; in assay [11], 62.6%; in assay [12] it was 26.5%. The growth in assay [13] is 49.6%; in [14] it was 43%; in [15] it was 60.1%; in assay [16] it was 52.2%; in [17] it was 29.6%; in assay [18] it was 43.8%. Moreover, the growth in assay [19] is 69.4%; in assay [20], 31.6%.
